PubChem BioAssay (NCI)
“And” between values parts separate entries of the source, which are not always exact repeats. Identical values can stand only once. About 79,000 compounds went through this panel and 15% of them were active in at least one assay; those are over-represented in the sample as a whole. The source made the active and inactive calls. Cut-off read from the data, not from the text of the source: active = growth inhibition above about 70%; inactive = the rest.

Key:
[1] = NCI Yeast Anticancer Drug Screen. Data for the rad50 strain (AID 155);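 note: 0% = growth of vehicle-only cultures of the same strain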; conditions: S. cerevisiae rad50 strain growth inhibition, stronger effect = higher value
In short: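 Yeast carrying a defined DNA repair defect were exposed to test compounds, and growth was compared with vehicle-treated controls to give percent inhibition.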

[2] = NCI Yeast Anticancer Drug Screen. Data for the mec2-1 strain (AID 157); conditions: S. cerevisiae mec2-1 strain, stronger effect = higher value
In short: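 Compounds were applied to mec2-1 yeast cells. Their growth was then compared with that of vehicle-treated cultures to give growth inhibition.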

[3] = NCI Yeast Anticancer Drug Screen. Data for the sgs1 mgt1 strain (AID 161);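 note: 0% = growth of cultures given vehicle only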; conditions: S. cerevisiae sgs1 mgt1 strain, stronger effect = higher value
In short: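 Growth of a repair-deficient yeast mutant was monitored after compound treatment and expressed as inhibition relative to vehicle-treated cultures.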

[4] = NCI Yeast Anticancer Drug Screen. Data for the cln2 rad14 strain (AID 165);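 note: 0% = growth equal to vehicle treated cultures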; conditions: S. cerevisiae cln2 rad14 strain, stronger effect = higher value
In short: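 Strain: cln2 rad14 yeast, altered in cell cycle control and DNA damage repair. Read-out: growth inhibition vs vehicle.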

[5] = NCI Yeast Anticancer Drug Screen. Data for the bub3 strain (AID 167); conditions: S. cerevisiae bub3 mutant strain, stronger effect = higher value
In short: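 Compounds were applied to a genetically altered yeast strain carrying a cell-cycle control defect. Growth inhibition was scored against vehicle-treated controls.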

[6] = NCI Yeast Anticancer Drug Screen. Data for the mlh1 rad18 strain (AID 175); conditions: S. cerevisiae mlh1 rad18 strain growth inhibition, stronger effect = higher value
In short: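 A repair-deficient yeast strain is exposed to test compound, and growth is scored relative to vehicle-treated controls.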

[7] = at 5.0 µM (retest, dose inferred, filed as 0.5)
[8] = at 50.0 µM (retest, dose inferred, filed as 5.0)

Row | SMILES | growth inhibition [1, 7] | growth inhibition [1, 8] | growth inhibition ([1]; at 50.0 µM) | growth inhibition [2, 7] | growth inhibition [2, 8] | growth inhibition ([2]; at 50.0 µM) | growth inhibition [3, 7] | growth inhibition [3, 8] | growth inhibition ([3]; at 50.0 µM) | growth inhibition [4, 7] | growth inhibition [4, 8] | growth inhibition ([4]; at 50.0 µM) | growth inhibition [5, 7] | growth inhibition [5, 8] | growth inhibition ([5]; at 50.0 µM) | growth inhibition [6, 7] | growth inhibition [6, 8] | growth inhibition ([6]; at 50.0 µM)
1 | O=Cc1cc([N+](=O)[O-])cc(CCl)c1O | -119% (inactive) | 26% (inactive) | 20.7% (inactive) | -52% (inactive) | -31% (inactive) | 13.2% (inactive) | -59% (inactive) | -8% (inactive) | 15.2% (inactive) | -58% (inactive) | -17% (inactive) | 20.1% (inactive) | -71% (inactive) | -32% (inactive) | -6.45% (inactive) | -123% (inactive) | -28% (inactive) | 27.9% (inactive)
2 | CCCCCCCCCC(=O)c1ccc(O)c(O)c1O | 99% (active) | 98% (active) | 90.3% (active) | 99% (active) | 98% (active) | 91.8% (active) | 44% (inactive) | 94% (active) | 93.1% (active) | 63% (inactive) | 96% (active) | 91.1% (active) | 77% (active) | 79% (active) | 90.5% (active) | 100% (active) | 99% (active) | 89.7% (active)
3 | Clc1ccc(CNCCCNCc2ccc(Cl)cc2)cc1 | 80% (active) | 15% (inactive) | 27.8% (inactive) | 100% (active) | 31% (inactive) | 23% (inactive) | 67% (inactive) | 31% (inactive) | 50.4% (inactive) | 49% (inactive) | 13% (inactive) | 72% (active) | 91% (active) | 20% (inactive) | 27.3% (inactive) | 96% (active) | 13% (inactive) | 29.9% (inactive)
4 | Nc1nc(-c2ccccn2)cc2ccccc12 | 5% (inactive) | 63% (inactive) | -2.25% (inactive) | 25% (inactive) | 76% (active) | -11.2% (inactive) | 22% (inactive) | 77% (active) | 4.35% (inactive) | 21% (inactive) | 62% (inactive) | 4.4% (inactive) | 1% (inactive) | 61% (inactive) | 7.35% (inactive) | 29% (inactive) | 85% (active) | 11.1% (inactive)
5 | C=C1CCC[C@@H]2[C@@](C)(Cc3cc(O)ccc3O)C(C)CC[C@]12C (some centres undefined) | 16% (inactive) | 97% (active) | 97.5% (active) | 11% (inactive) | 97% (active) | 98.2% (active) | 25% (inactive) | 98% (active) | 97.7% (active) | -4% (inactive) | 97% (active) | 97.3% (active) | 0% (inactive) | 97% (active) | 97.8% (active) | 11% (inactive) | 96% (active) | 97.7% (active)
6 | O=C1C(CN2CCOCC2)CCCC1CN1CCOCC1 (centres undefined) | 0% (inactive) | 97% (active) | 12.2% (inactive) and 1.25% (inactive) | 4% (inactive) | 98% (active) | 35% (inactive) and 33.8% (inactive) | 2% (inactive) | 96% (active) | 10.8% (inactive) and 24.9% (inactive) | 3% (inactive) | 97% (active) | 19.1% (inactive) and -27.2% (inactive) | 0% (inactive) | 95% (active) | 1.05% (inactive) and 69.5% (inactive) | 3% (inactive) | 97% (active) | 26.8% (inactive) and 9.15% (inactive)
7 | CCCCCCCN | 1% (inactive) | 89% (active) | 50% (inactive) | -9% (inactive) | 85% (active) | 20.9% (inactive) | -2% (inactive) | 91% (active) | 19.9% (inactive) | -5% (inactive) | 52% (inactive) | 33.7% (inactive) | -2% (inactive) | 86% (active) | 12.1% (inactive) | -5% (inactive) | 88% (active) | 48.1% (inactive)
8 | CC1=CC(C)(C)Nc2ccc(CSc3ccccc3)cc21 | 7% (inactive) | 25% (inactive) | 8.1% (inactive) and 36.4% (inactive) | -8% (inactive) | -17% (inactive) | 11.9% (inactive) and 5.5% (inactive) | -1% (inactive) | 10% (inactive) | 12.4% (inactive) and 13.9% (inactive) | -13% (inactive) | 6% (inactive) | -1.1% (inactive) and 19.8% (inactive) | -11% (inactive) | 6% (inactive) | 29.3% (inactive) and 60.9% (inactive) | 23% (inactive) | 16% (inactive) | 37.4% (inactive) and 15.6% (inactive)
